Shown are actives, neighbours in structure and some others; about 3% of the full set was active somewhere.
IP6K1 inhibitor = inhibitors of human IP6K1; Q92551; activity change, % (series mostly up to about 58 µM); IP6K1 kinase, ADP-Glo luminescence, 2 h; stronger effect = lower value; 0.81% of 140,000 active; in the data active = activity change below about -25%
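ADP-Glo luminescence measures ADP made by human IP6K1 during a 2 h RT reaction with ATP/IP6 (mix at 1.3 mM/130 uM); top library doses 57.5 and 19.1 uM final.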
KDM5B inh = inhibitors of human KDM5B histone demethylase. Q9UGL1. KDM5B demethylase, FDH-coupled NADH fluorescence (FDH is formaldehyde dehydrogenase). Potency, µM (highest dose often 57.7 µM), most hits filed as inhibitors. 2.6% of 220,000 active. AID 1347165; note: nearly all actives have a fitted effect of over 70% in size
Target sequence (Q9UGL1 whole entry, looked up): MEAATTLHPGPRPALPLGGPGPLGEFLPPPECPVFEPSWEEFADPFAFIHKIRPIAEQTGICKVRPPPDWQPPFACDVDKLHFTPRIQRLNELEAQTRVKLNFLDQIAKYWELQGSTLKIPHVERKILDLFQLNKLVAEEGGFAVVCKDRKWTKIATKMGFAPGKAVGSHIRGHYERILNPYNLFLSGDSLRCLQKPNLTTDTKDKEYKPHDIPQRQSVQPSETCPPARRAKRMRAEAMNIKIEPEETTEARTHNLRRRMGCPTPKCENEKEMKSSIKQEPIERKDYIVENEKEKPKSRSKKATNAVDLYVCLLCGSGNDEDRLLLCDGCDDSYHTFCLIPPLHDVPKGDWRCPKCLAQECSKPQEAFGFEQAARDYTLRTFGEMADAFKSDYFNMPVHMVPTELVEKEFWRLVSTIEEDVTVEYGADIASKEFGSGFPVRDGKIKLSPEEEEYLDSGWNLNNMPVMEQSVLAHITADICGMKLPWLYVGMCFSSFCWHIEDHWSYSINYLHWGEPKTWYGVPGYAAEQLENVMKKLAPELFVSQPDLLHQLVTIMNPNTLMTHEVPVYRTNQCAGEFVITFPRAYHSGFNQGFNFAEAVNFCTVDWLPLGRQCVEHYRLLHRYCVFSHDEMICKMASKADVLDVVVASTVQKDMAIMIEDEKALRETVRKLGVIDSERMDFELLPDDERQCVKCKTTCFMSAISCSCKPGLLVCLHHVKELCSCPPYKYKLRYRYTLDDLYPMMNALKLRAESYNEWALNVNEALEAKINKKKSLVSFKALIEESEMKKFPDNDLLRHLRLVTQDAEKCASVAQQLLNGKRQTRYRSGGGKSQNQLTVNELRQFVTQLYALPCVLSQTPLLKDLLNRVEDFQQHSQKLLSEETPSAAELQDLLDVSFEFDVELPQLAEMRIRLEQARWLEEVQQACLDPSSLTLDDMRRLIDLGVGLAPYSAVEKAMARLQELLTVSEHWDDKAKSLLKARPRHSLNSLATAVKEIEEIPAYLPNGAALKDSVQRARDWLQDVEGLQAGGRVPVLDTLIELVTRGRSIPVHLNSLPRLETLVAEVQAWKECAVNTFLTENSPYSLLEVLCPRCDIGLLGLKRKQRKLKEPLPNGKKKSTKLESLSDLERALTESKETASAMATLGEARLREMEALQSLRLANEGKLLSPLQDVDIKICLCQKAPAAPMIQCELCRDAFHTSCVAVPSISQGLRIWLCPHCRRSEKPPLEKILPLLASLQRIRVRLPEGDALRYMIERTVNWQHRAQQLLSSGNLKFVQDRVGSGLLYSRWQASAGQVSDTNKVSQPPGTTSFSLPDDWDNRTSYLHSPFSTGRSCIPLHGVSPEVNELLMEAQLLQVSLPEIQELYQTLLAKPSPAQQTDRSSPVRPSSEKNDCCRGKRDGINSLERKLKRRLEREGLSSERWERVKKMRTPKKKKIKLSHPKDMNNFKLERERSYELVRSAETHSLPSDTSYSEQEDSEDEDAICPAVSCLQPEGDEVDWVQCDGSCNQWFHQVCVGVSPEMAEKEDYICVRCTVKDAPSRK
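Measured: NADH fluorescence change, 30 min, RT. System: KDM5BΔAP 200 nM final, H3K4me3 peptide, α-KG, Fe(II), ascorbate, NAD⁺ plus FDH, pH 7.5 HEPES. Compounds: titrated, 10 min pre-incubation with enzyme.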
SNCA viab count = reduces viability of HEK-293 SNCA reporter cells. HEK-293-SNCA-luc viability, GF-AFC fluorescence, 24 h. Potency, µM (titrated, usually from 57.1 µM), actives largely listed as cytotoxic. 0.12% of 150,000 active. AID 1671193; note: nearly all actives have a fitted effect of over 30% in size
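HEK-293-SNCA-luc cells (1500/well) plated 24 h, then exposed 24 h to a dilution series; GF-AFC added 30 min at 37C, fluorescence 405/540 nm; normalised to medium-only and DMSO wells, Hill fit.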
SNCA expr inh = reduces expression of the alpha-synuclein gene; HEK-293 SNCA-luciferase knock-in, luminescence, 24 h; 0.17% of 140,000 active; Potency, µM (doses to about 57.2 µM), most hits filed as inhibitors; AID 1671194; note: nearly all actives have a fitted effect of over 45% in size
IP6K1 conf = human IP6K1 inhibition, confirmatory. shares compounds with IP6K1 inhibitor. recombinant IP6K1 kinase, ADP-Glo luminescence, 2 h. Potency, µM (highest dose often 49 µM), usual class: inhibitors. 13% of 1,200 active. AID 1645852; note: nearly all actives have a fitted effect of over 65% in size
A number is an active result; . = inactive; ? = inconclusive; / = not tested or not shown; ! = repeats disagree; [ ] = dose if it differs, or a comment. Unless noted, calls come from the whole dose curve; as a rule, active = well fitted curve in the direction sought with a large enough effect; inconclusive = small, poorly fitted or top-dose-only effect, or another doubt; inactive = no such curve, though single readings can be large; an effect the other way counts as inactive or inconclusive.

SMILES | IP6K1 inhibitor | KDM5B inh | SNCA viab count | SNCA expr inh | IP6K1 conf
Cc1ccc(NCc2cccn2-c2nnc(N3CCC(C(=O)NCCc4ccc(Cl)cc4)CC3)s2)cc1 | -25 | . | . | ? | .
O=C(c1ccc2c(=O)n(-c3ccccc3F)cnc2c1)N1CCOCC1 | / | . | / | / | /
Cc1nn(-c2ccccc2)c2c1C(C)N(C1CN(C(=O)Nc3ccc(Cl)cc3)C1)C2=O (stereo not given) | . | / | / | / | /
CCC[C@H](NC(=O)C(C#N)=Cc1cccc(Br)n1)c1ccccc1 | / | / | ? | ? | ?
CC(C)CCN1CCN(C(=O)CCCc2ccccc2)CC1 | / | . | / | / | /
O=C(NCc1cccnc1)C1CCN(C(=O)c2ccc(-c3cccs3)cc2)CC1 | . | / | / | / | /
CNC(=O)c1cccc2c1CCN2C(=O)Nc1ccc(F)cc1 | . | . | . | ? | /
COc1ccc(NC(=O)c2ccc3c(c2)C2(CCCN(C)C2)CN3C)cc1 (stereo not given) | . | . | . | . | /
CC(=O)c1ccc(OC(=O)c2c(-c3ccccc3Cl)noc2C)cc1 | -42 | . | . | . | .
CN1CCN(C(=O)c2cc(-c3ccc(C(F)(F)F)cc3)nc3c2cnn3C)CC1 | . | / | / | / | /
COc1ccc(C(=O)Cn2c(=O)c(-c3cc(C)ccc3NC(C)=O)nc3ccccc32)cc1 | . | ? | ? | . | /
CO/N=C(/C(=O)N[C@@H]1C(=O)N2C(C(=O)O)=C(CSC(=O)c3ccco3)CS[C@H]12)c1csc(N)n1 | -49! | / | . | / | ?
NC(=O)c1cnc(N[C@@H]2CCCC[C@H]2N)nc1Nc1cccc(-n2nccn2)c1 | . | / | ? | / | ?
O=C(NCc1nnnn1-c1ccccc1)C1NCCc2[nH]cnc21 (stereo not given) | . | . | . | . | /
COc1ccc2c(c1)CCc1c-2n[nH]c1C(=O)N1CCc2nc3cc(-c4ccccc4)[nH]n3c(=O)c2C1 | . | ? | . | . | /
COc1ccc(C2=NS(=O)(=O)N(C)C(C(=O)N3CCN(C)CC3)=C2)cc1OC | / | . | / | / | /
Cc1ccc(NC(=O)CCC2CCN(S(=O)(=O)c3ccccc3C)CC2)cc1F | . | . | . | . | /
Cc1ccc(-c2csc3ncnc(Nc4ccc(C(=O)O)cc4)c23)cc1 | -25 | . | . | . | .
COc1ccc(-c2cc(C(=O)NCC(C)C)c3c(C4CCNC4)noc3n2)cc1 (stereo not given) | . | ? | . | . | /
CCOC(=O)[C@@H]1CN(C(=O)C(CC)CC)[C@H]2c3ccc(OC)cc3O[C@@H]12 | . | / | / | / | /
CN1CCC(Nc2nc(Nc3ccc(Oc4ccccc4)cc3)c3c(=O)[nH]cc(Br)c3n2)CC1 | -41 | / | ? | / | ?
O=C(C1CC1)N1CC[C@](O)(c2ccccc2)[C@H](N2CCCC2)C1 | . | 16µM | . | . | /
O=c1c(O)c(-c2ccc(O)c(O)c2)oc2cc(O)cc(O)c12 | -55 | / | . | . | 0.46µM
COc1ccc(OC)c(CN2CCNc3cc(-c4ccccc4)ncc3C2)c1 | . | . | ? | . | /
Cc1ccc(C(=O)Nc2noc3ccccc23)cc1 | -55 | / | . | / | ?
SMILES | IP6K1 inhibitor | KDM5B inh | SNCA viab count | SNCA expr inh | IP6K1 conf
C=C(C)CNc1ccc(C(=O)NCCC2CCCCN2C)cn1 (stereo not given) | . | ? | . | . | /
CC(C)c1noc(-c2ccn3c(CNC(=O)Cc4ccc(F)cc4)nnc3c2)n1 | . | . | . | . | /
O=c1cc(-c2ccccc2)oc2ccccc12 | -30 | / | . | . | ?
NC(=O)NC1N=C([O][Al])NC1=O (stereo not given) | -31 | / | . | . | .
O=[S+]([O-])(NC1CCCN(c2ccc3nnc(C4CC4)n3n2)C1)c1ccccc1 (stereo not given) | . | / | / | / | /
CN1CC(=O)N(c2ccc(Cl)cc2)Cc2c1ncnc2N1CCC(Cc2ccccc2)CC1 | . | . | . | ? | /
O=C(NCc1cccc(Cl)c1)c1cc(-c2cccs2)c2cccn2n1 | . | / | ? | ? | /
COc1cccc([S+](=O)([O-])NC2CCN(c3ccc4nnc(-c5ccccc5)n4n3)CC2)c1 | . | / | / | / | /
Cn1nccc1Nc1nccc(-c2ccn([C@H](CO)c3ccc(Cl)c(F)c3)c(=O)c2)n1 | -36 | / | . | / | 8.2µM
CCN1CCC2(CCC1=O)CN(Cc1nc(CCOC)no1)CCN2C (stereo not given) | -33 | . | . | . | .
Cc1ccc(S(=O)(=O)c2nc(-c3ccco3)oc2SCc2ccc(F)cc2)cc1 | -28 | ? | . | . | .
COCCCNc1ccc(C(=O)N2CCC(CN3CCCC3=O)CC2)cn1 | -57 | ? | . | . | .
COCC1N(Cc2ccc(Oc3ccccc3)cc2)C2CCC1(O)CC2 (stereo not given) | . | / | / | / | /
CCOc1ccc(Cn2c(CNS(=O)(=O)c3ccc(Cl)s3)nc3cccnc32)cc1 | -28 | ? | . | ? | ?
COc1cccc(-c2ccc3c(N)c(C(=O)Nc4ccccc4C)sc3n2)c1 | -25.8 | ? | ? | ? | .
CO/N=C(\C(=O)N[C@@H]1C(=O)N2C(C(=O)O)=C(CSc3nc(=O)c(O)nn3C)CS[C@H]12)c1csc(N)n1 | -79 | / | . | . | ?
O=c1c2nc(-c3ccc(O)c(F)c3)ccc2ncn1Cc1ccccn1 | . | ? | . | . | /
Cc1ccc(CN(Cc2ccco2)c2cnc(S(C)(=O)=O)nc2C(=O)Nc2ccc(Br)cc2)o1 | -27 | ? | . | . | .
Nc1ccc(N=Nc2ccccc2)c(N)n1 | -37 | / | . | . | ?
COCC(=O)N1CCCN(c2nc3ncccc3o2)CC1 | . | 28µM | . | . | /
COc1cccc(CNC(=O)Cn2nc(C(=O)O)c3ccccc3c2=O)c1 | / | . | / | / | /
COc1ccc(S(=O)(=O)N(CC(=O)NCc2ccccc2)c2ccc(C)cc2)cc1OC | -26 | . | ? | . | .
O=C(NCc1ccco1)c1ccc2c(c1)N(Cc1ccc(Cl)cc1)C(=O)c1ccccc1S2 | -26 | ? | . | . | ?
CN(c1ccccc1)c1cc(=O)c2ccnc(-c3cncnc3)c2o1 | -26 | ? | . | . | .
Cc1ccc(NC(=O)c2cc(-c3ccc[nH]3)n[nH]2)cc1 | . | . | . | . | .
SMILES | IP6K1 inhibitor | KDM5B inh | SNCA viab count | SNCA expr inh | IP6K1 conf
Cc1nn2c(c1-c1ccccc1C(C)C)N(Cc1ccc3c(c1)CCO3)CCC2 | . | ? | ? | ? | /
CCCCNC(=O)c1cc(Sc2ccc(OCC)cc2)nc2ccccc12 | -26 | . | . | . | .
O[C@]1(c2ccccc2)CCN(Cc2ccco2)C[C@H]1N1CCCC1 | . | ? | . | . | /
CCS(=O)(=O)N1CCC(Oc2ncccc2C(=O)N(C)C)C1 (stereo not given) | . | . | . | . | /
CO[C@H]1[C@H](NC(=O)c2cc3ccccc3n2C)c2ccccc2C12CCNCC2 | . | ? | ? | . | /
O=[N+]([O-])c1ccc(CNc2nc(NCc3cccc(C(F)(F)F)c3)nc3nc[nH]c23)cc1 | -75 | / | . | / | 1.6µM!
NC(=O)c1cccc(-c2cc(Nc3ccc(OC(F)(F)F)cc3)ncn2)c1 | -25 | / | . | . | ?
CCn1c(CO)nnc1C1CC(NC(=O)c2cccc3c2OCCO3)C1 (stereo not given) | -25 | ? | . | . | .

Bioassay records: PubChem, National Center for Advancing Translational Sciences (NCATS)
